# Screening data from PubChem.
# Compounds with a hit are over-represented: about 9.4% of the library has one in this group of screens.
# ELG1 DNA repair: qHTS screen for small molecules that inhibit ELG1-dependent DNA repair in human embryonic kidney (HEK293T) cells expressing luciferase-tagged ELG1. Potency, µM (highest dose often 46.1 µM), usual class: inhibitors. HEK293T ELG1-luciferase reporter, luminescence, 16 h; DNA damage induced by 5-fluorouridine. 330,000 tested, 2.3% active; also: nearly all actives have a fitted effect of over 55% in size
#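 In this reporter screen, reduction of luminescence relative to DMSO vehicle indicated activity. Compounds and 5-fluorouridine were added together to 2,000 cells per well, incubated for 16 hr at 37 °C, then developed with ONE-Glo.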
# NPC1 prom act: qHTS Assay for NPC1 Promoter Activators; Huh7 NPC1 promoter luciferase reporter, 24 h; Potency, µM (top dose mostly 9.22 µM), most hits filed as activators; 320,000 tested, 2.4% active; AID 485313, 2010; also: nearly all actives have a fitted effect of over 60% in size
#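 Huh7 cells stably carrying NPC1 promoter–luciferase, plated in Opti-MEM with 10% FBS for 2 h, were exposed to compound in DMSO for 24 h at 37 °C; luciferase reagent was added for 10 min and luminescence read.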
# Rab9 promoter act: qHTS Assay for Rab9 Promoter Activators; Huh7 Rab9 promoter-luciferase reporter, luminescence, 24 h; Potency, µM (series often up to 9.22 µM), actives largely listed as activators; 320,000 tested, 2.8% active; AID 485297, 2010; also: nearly all actives have a fitted effect of over 60% in size
#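 Cells were plated at 1500 per well in reduced-serum medium with 10% FBS and left 2 h. Compound in DMSO was then added for 24 h at 37 °C. Reporter signal was read by luminescence after 10 min with luciferase detection reagent.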
# SMN2 splice enh: qHTS Assay for Enhancers of SMN2 Splice Variant Expression; HEK293 SMN2-luciferase splicing reporter, luminescence, 30-36 h; Potency, µM (series often up to 46.1 µM), actives largely listed as activators; 210,000 tested, 2.8% active; AID 1458, 2008; also: nearly all actives have a fitted effect of over 55% in size
#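 HEK293 cells carry an SMN2 minigene-luciferase reporter in which exon 7 inclusion puts luciferase in frame. Cells were seeded at 2000 cells/well, attached for 10-12 hours, then exposed to compounds for 30-36 hours at 37C before ONE-Glo luminescence.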
# ELG1 genotox: qHTS screen for small molecules that induce genotoxicity in human embryonic kidney (HEK293T) cells expressing luciferase-tagged ELG1 | HEK293T ELG1-luciferase reporter, luminescence, 16 h | Potency, µM (highest dose often 46 µM), most hits filed as activators | 330,000 tested, 1.3% active | AID 504466, 2011; also: nearly all actives have a fitted effect of over 60% in size
#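 ELG1-luciferase HEK293T cells, 2,000/well; compound pinned in; 16 hr, 37 °C, 5% CO2; ONE-Glo, 30 min RT; luminescence on CCD imager.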
# FLuc counter: qHTS profiling assay for firefly luciferase inhibitor/activator using purifed enzyme and Km concentrations of substrates (counterscreen for miR-21 project); AID 588342, 2011; 360,000 tested, 6.9% active; purified FLuc, Km substrates, luminescence inhibition; Potency, µM (doses to about 57.5 µM), most hits filed as inhibitors; Luciferin 4-monooxygenase (Photinus pyralis), P08659; also: nearly all actives have a fitted effect of over 55% in size
# Target sequence (P08659 whole entry, looked up): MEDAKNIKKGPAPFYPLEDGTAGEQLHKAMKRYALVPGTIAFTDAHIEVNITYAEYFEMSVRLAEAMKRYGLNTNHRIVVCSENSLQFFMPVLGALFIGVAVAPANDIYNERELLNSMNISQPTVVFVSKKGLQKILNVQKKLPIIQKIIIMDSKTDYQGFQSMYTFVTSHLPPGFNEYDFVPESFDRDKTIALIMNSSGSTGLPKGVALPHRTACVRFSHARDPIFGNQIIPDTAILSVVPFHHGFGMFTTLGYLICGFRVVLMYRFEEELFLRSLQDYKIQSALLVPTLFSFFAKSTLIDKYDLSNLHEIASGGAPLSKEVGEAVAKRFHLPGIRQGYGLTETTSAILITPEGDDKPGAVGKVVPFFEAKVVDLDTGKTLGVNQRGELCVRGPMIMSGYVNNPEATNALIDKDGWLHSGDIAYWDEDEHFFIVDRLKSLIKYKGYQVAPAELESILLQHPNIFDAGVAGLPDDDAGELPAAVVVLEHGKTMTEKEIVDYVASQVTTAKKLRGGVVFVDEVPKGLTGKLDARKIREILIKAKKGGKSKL
#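 Purified P. pyralis luciferase, 10 nM final, with Km-level 10 uM D-luciferin and 10 uM ATP in 50 mM Tris acetate pH 7.5, 10 mM Mg acetate, 0.01% Tween-20, 0.05% BSA; 6-point qHTS titration about 60 µM downward; luminescence read.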
# A number is an active result; – = inactive; ? = inconclusive; · = no result given; [ ] = another dose, or the depositor's remark. Calls follow the shape of the dose curve; as a rule, active = well fitted curve in the direction sought with a large enough effect; inconclusive = small, poorly fitted or top-dose-only effect, or another doubt; inactive = no such curve, though single readings can be large; an effect the other way counts as inactive or inconclusive.
SMILES,ELG1 DNA repair,NPC1 prom act,Rab9 promoter act,SMN2 splice enh,ELG1 genotox,FLuc counter
COc1ccccc1CC(=O)Nc1cccc2c1CCCC2,–,–,–,4.5µM,–,–
COc1cc(OC)c(OC)cc1/C=C1\CCC/C(=C\c2cc(OC)c(OC)cc2OC)C1=O,15µM,–,–,·,–,–
COC(=O)c1ccccc1NC(=O)c1ccc2c(c1)OCCCO2,?,?,2µM,·,?,19µM
Nc1nc(CSc2ccccc2)nc(N2CCCCC2)n1,?,?,?,20µM,?,?
CCN1CCN(Cc2ccc(NC(=O)c3cc(NC(=O)C(=O)c4c[nH]c5ccccc45)cc(OC)c3)cc2C(F)(F)F)CC1,–,–,–,·,–,9.53µM
Cn1cc([N+](=O)[O-])c(C(=O)Nc2nc(-c3ccc(Cl)cc3)cs2)n1,2.1µM,–,–,–,–,–
C(=N\N=C\c1ccccn1)/c1ccccn1,–,–,–,·,–,12µM
O=C(c1ccc(Oc2ccccc2)cc1)C1CCCN(C(=O)c2cnccn2)C1 (stereo unspecified),20.6µM,–,–,·,–,–
COc1ccc(C2CC(c3cccs3)=NN2S(C)(=O)=O)cc1 (stereo unspecified),?,?,?,·,–,?
COc1ccc(-c2nc(N)ncc2-c2ccccc2)c(O)c1,–,–,–,·,–,–
Nc1ccc(/C=C/C(=O)c2ccco2)cc1,?,–,?,–,?,6µM
Cc1cc2ncn(C(=O)c3ccc(F)cc3)c2cc1C,–,–,–,·,–,13.5µM
Cc1c(OCC(=O)NCc2ccccn2)ccc2c3c(c(=O)oc12)CCCC3,–,–,–,·,–,–
COc1ccc2nc(NC(=O)c3ccccc3C(=O)O)sc2c1,–,–,–[1.84 µM],·,–,9.53µM
CCOc1ccc(C(=O)Nc2cccc(NC(=O)c3ccc(Cl)cc3Cl)c2)cc1,·,·,·,–,·,–
Cc1sc(N/N=C/c2cccnc2)nc1-c1ccccc1,–,–,–,?,–,17µM
COc1cc(/C=C(\C#N)c2nc3ccccc3o2)ccc1O,?,–,–,·,?,7.6µM
CC(C)(C)OC(=O)N1CCC(c2c(C(=O)NCc3cccc(Cl)c3)cnn2-c2ccc(F)cc2)CC1,·,·,·,·,·,–
CC1CCN(c2nc3ccc(C(=O)NCCCN4CCCCC4C)cc3s2)CC1 (stereo unspecified),?,–,–,·,?,?
CN(C(=O)Nc1cnc2ccccc2c1)c1ccccc1,?,?,2.82µM,?,?,?
Cc1cc(C)c(NC(=O)CSc2nc(=O)n(Cc3ccncc3)c3c2CCC3)c(C)c1,·,·,·,·,·,–
COc1cccc(C(=O)/C=C/Nc2ccc(S(=O)(=O)Nc3cccc(C(C)=O)c3)cc2)c1,?,–,–,–,–,–
Cc1nc(NC(C)C)c2cnn(CCc3ccccc3)c2n1,?,–,?,–,15µM,?
CCCN(CC(=O)Nc1ccccc1C)C(=O)CCl,7.3µM,–,–,–,–,–
O=C(N/N=C/c1ccncc1)c1cc([N+](=O)[O-])cc([N+](=O)[O-])c1O,–,–,–,–,–,27µM
SMILES,ELG1 DNA repair,NPC1 prom act,Rab9 promoter act,SMN2 splice enh,ELG1 genotox,FLuc counter
CC(C)(C)c1cc[n+](C2=C([O-])c3ccccc3C(=O)/C2=N\S(=O)(=O)c2ccccc2)cc1,14.6µM,–,–,·,–,?
COC(=O)c1cccc(S(=O)(=O)N(Cc2ccco2)Cc2cc3cc(OC)c(OC)cc3[nH]c2=O)c1,23µM,–,–,–,–,–
O=C(O)C=C1CCN(c2ncc(C(F)(F)F)cc2Cl)CC1,?,?,?,–,–,19µM
COc1ccc(/C=C/C2=NC(=C\N(C)C)/C(=O)O2)cc1,?,?,?,–,?,21µM
O=C(Cn1c(SCC(=O)N2CCc3ccccc3C2)nc2ccccc21)NC1CCCC1,–,–,–,11.2µM,–,–
CN1CCN(C(=O)CCN2C(=O)c3ccccc3C2=O)CC1,–,–,–,·,–,–
CC1CCN(S(=O)(=O)c2ccc3c(c2)c(=O)c(C(=O)N2CCN(c4cccc(Cl)c4)CC2)cn3C)CC1,·,·,·,–,·,–
Cc1ccc(C(=O)NCCOc2cccc(C)c2)cc1,?,–,–,–,?,24µM
COc1cc(/C=N/Nc2ccc(Cl)c(C(=O)O)c2)ccc1OCC(=O)N1C(C)CCCC1C (stereo unspecified),?,–,–,–,–,?
CC(=O)Nc1ccc(CCc2nc3ccccc3[nH]2)cc1,?,–,–,·,–,–
CCCC(=O)N(c1ccc2oc(-c3ccccc3)c(C(=O)OCC)c2c1)S(=O)(=O)c1ccc(C)cc1,·,·,·,–,·,–
Cc1cc(S(=O)(=O)NC(C)c2nnc3ccccn23)ccc1Br (stereo unspecified),–,·,·,·,–,·
COc1ccc(OC)c(N/C(C)=C/C(=O)c2ccccc2)c1,?,4µM,3.5µM,–,?,0.85µM
CN(C)S(=O)(=O)c1ccc(-c2csc(N/N=C/c3ccco3)n2)cc1,?,–,–,·,–,–
CCOc1ccc(NC(=O)CCCc2cc(-c3ccc(OCC)cc3)on2)cc1,–,–,–,–,–,–
